# Test results published in the supplement of paper PMC10037445.
# In all, about 2,900 compounds were measured (“NF-kB SEAP reporter activity, fold change vs agonist alone”: median about 0.99, highest 2% from about 2.6 on). The entries come from a sample that favours the highest values as a whole.
# Legend:
# [1] = system: RAW-Dual; experiment: NF-kB SEAP reporter activity, fold change vs agonist alone; higher = enhanced NF-kB activity
# In short: (§1)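 Reporter activity is given as fold change relative to agonist-alone wells. To measure it, 50 nL of library stock was pin-tooled onto RAW-Dual macrophages (50,000 cells/well, DMEM, 384-well plates), a PRR agonist followed 1 h later, and cells stayed at 37 °C, 5% CO2. Twenty hours on, supernatant was assayed for IRF (QuantiLuc luminescence) and NF-κB (QuantiBlue, 620 nm absorbance), and wells under 70% of agonist-control IncuCyte confluency in both mask sets were marked cytotoxic.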
# [2] = system: RAW-Dual; experiment: NF-kB SEAP reporter activity, fold change vs agonist alone; cytotoxicity flag (confluency mask): not cytotoxic; library stock concentration (final ~1000-fold dilution): 10 mM; higher = enhanced NF-kB activity
# In short: as §1
# [3] = system: RAW-Dual; experiment: NF-kB SEAP reporter activity, fold change vs agonist alone; cytotoxicity flag (confluency mask): cytotoxic (confluency <70% of control); library stock concentration (final ~1000-fold dilution): 10 mM; higher = enhanced NF-kB activity
# In short: as §1
# [4] = system: RAW-Dual; experiment: NF-kB SEAP reporter activity, fold change vs agonist alone; cytotoxicity flag (confluency mask): not cytotoxic; library stock concentration (final ~1000-fold dilution): 10 mM water; higher = enhanced NF-kB activity
# In short: as §1
# [5] = library stock concentration (final ~1000-fold dilution): 10 mM, cytotoxicity flag (confluency mask): not cytotoxic, agonist: Imiquimod (TLR7) […]
# [6] = library stock concentration (final ~1000-fold dilution): 10 mM, cytotoxicity flag (confluency mask): not cytotoxic, agonist: MPLA (TLR4) […]
# [7] = agonist: ODN 1826 (TLR9) 0.5 ug/mL
# [8] = agonist: Pam2CSK4 (TLR2/6) 0.1 ug/mL
# [9] = agonist: Pam3CSK4 (TLR2/1) 0.1 ug/mL
# [10] = library stock concentration (final ~1000-fold dilution): 10 mM, cytotoxicity flag (confluency mask): cytotoxic (confluency <70% of control), agonist: Imiquimod (TLR7) […]
# [11] = library stock concentration (final ~1000-fold dilution): 10 mM, cytotoxicity flag (confluency mask): cytotoxic (confluency <70% of control), agonist: MPLA (TLR4) […]
# [12] = library stock concentration (final ~1000-fold dilution): 10 mM water, cytotoxicity flag (confluency mask): not cytotoxic, agonist: Imiquimod (TLR7) […]
# [13] = library stock concentration (final ~1000-fold dilution): 10 mM water, cytotoxicity flag (confluency mask): not cytotoxic, agonist: MPLA (TLR4) […]
structure (smiles),measurement,setting,value
CC1CCC/C=C/C2CC(O)CC2C(O)/C=C/C(=O)O1 (stereo not drawn),NF-kB SEAP reporter activity,[1]; [5],1.48
same,NF-kB SEAP reporter activity,[1]; [6],0.636
same,NF-kB SEAP reporter activity,[2]; agonist: LPS (TLR4) 0.1 ug/mL,0.305
same,NF-kB SEAP reporter activity,[2]; [7],0.297
same,NF-kB SEAP reporter activity,[2]; [8],0.209
same,NF-kB SEAP reporter activity,[2]; [9],0.469
O=C(O)CCCc1ccc(N(CCCl)CCCl)cc1,NF-kB SEAP reporter activity,[1]; [5],0.998
same,NF-kB SEAP reporter activity,[1]; [6],1
same,NF-kB SEAP reporter activity,[2]; agonist: LPS (TLR4) 0.1 ug/mL,0.89
same,NF-kB SEAP reporter activity,[2]; [7],1.04
same,NF-kB SEAP reporter activity,[2]; [8],1.21
same,NF-kB SEAP reporter activity,[2]; [9],1.24
Cn1c(CCCCCCC(=O)NO)nc2cc(N(CCCl)CCCl)ccc21,NF-kB SEAP reporter activity,[1]; [10],1.62
same,NF-kB SEAP reporter activity,[1]; [11],2.33
same,NF-kB SEAP reporter activity,[3]; agonist: LPS (TLR4) 0.1 ug/mL,3.35
same,NF-kB SEAP reporter activity,[3]; [7],1.5
same,NF-kB SEAP reporter activity,[3]; [8],1.55
same,NF-kB SEAP reporter activity,[3]; [9],1.91
Cl.O=C(O)Cc1c[nH]cn1,NF-kB SEAP reporter activity,[1]; [5],0.935
same,NF-kB SEAP reporter activity,[1]; [6],1.05
same,NF-kB SEAP reporter activity,[2]; agonist: LPS (TLR4) 0.1 ug/mL,1.34
same,NF-kB SEAP reporter activity,[2]; [7],0.991
same,NF-kB SEAP reporter activity,[2]; [8],0.973
same,NF-kB SEAP reporter activity,[2]; [9],0.728
CNC1C(O)C(OC2C(N)CC(N)C(OC3OC(C(C)O)C(O)C(O)C3N)C2O)OCC1(C)O.O=S(=O)(O)O.O=S(=O)(O)O (stereo not drawn),NF-kB SEAP reporter activity,[1]; [12],0.947
same,NF-kB SEAP reporter activity,[1]; [13],1.07
same,NF-kB SEAP reporter activity,[4]; agonist: LPS (TLR4) 0.1 ug/mL,1.15
same,NF-kB SEAP reporter activity,[4]; [7],1.26
same,NF-kB SEAP reporter activity,[4]; [8],1.15
same,NF-kB SEAP reporter activity,[4]; [9],1.12
CC12NC(Cc3ccccc31)c1ccccc12.O=C(O)/C=C\C(=O)O (stereo not drawn),NF-kB SEAP reporter activity,[1]; [5],1.16
same,NF-kB SEAP reporter activity,[1]; [6],1.1
same,NF-kB SEAP reporter activity,[2]; agonist: LPS (TLR4) 0.1 ug/mL,1.25
same,NF-kB SEAP reporter activity,[2]; [7],0.851
same,NF-kB SEAP reporter activity,[2]; [8],1.13
same,NF-kB SEAP reporter activity,[2]; [9],1.15
COc1cc(C)[nH]c(=O)c1CNC(=O)c1c(C)n(C(C)C2CCN(CC(F)(F)F)CC2)c2ccccc12 (stereo not drawn),NF-kB SEAP reporter activity,[1]; [5],0.35
same,NF-kB SEAP reporter activity,[1]; [6],0.914
same,NF-kB SEAP reporter activity,[2]; agonist: LPS (TLR4) 0.1 ug/mL,0.78
same,NF-kB SEAP reporter activity,[2]; [7],0.953
same,NF-kB SEAP reporter activity,[2]; [8],0.647
same,NF-kB SEAP reporter activity,[2]; [9],0.74
CC(N)C(=O)NC(CO)C(=O)NC(C(=O)NC(C(=O)NC(C(=O)NC(CC(N)=O)C(=O)NC(Cc1ccc(O)cc1)C(=O)NC(C(N)=O)C(C)O)C(C)O)C(C)O)C(C)O (stereo not drawn),NF-kB SEAP reporter activity,[1]; [12],0.968
same,NF-kB SEAP reporter activity,[1]; [13],1.05
same,NF-kB SEAP reporter activity,[4]; agonist: LPS (TLR4) 0.1 ug/mL,1.17
same,NF-kB SEAP reporter activity,[4]; [7],1.25
same,NF-kB SEAP reporter activity,[4]; [8],1.16
same,NF-kB SEAP reporter activity,[4]; [9],1.06
C=C(C)C1Cc2c(ccc3c2OC2COc4cc(OC)c(OC)cc4C2C3=O)O1 (stereo not drawn),NF-kB SEAP reporter activity,[1]; [5],1.87
same,NF-kB SEAP reporter activity,[1]; [6],1.85
same,NF-kB SEAP reporter activity,[2]; agonist: LPS (TLR4) 0.1 ug/mL,3.13
same,NF-kB SEAP reporter activity,[2]; [7],2.36
same,NF-kB SEAP reporter activity,[2]; [8],1.27
same,NF-kB SEAP reporter activity,[2]; [9],1.45
CCC1=CC2CN3CCc4c([nH]c5ccccc45)C(C(=O)OC)(C2)C13 (stereo not drawn),NF-kB SEAP reporter activity,[1]; [5],1.03
same,NF-kB SEAP reporter activity,[1]; [6],1.11
same,NF-kB SEAP reporter activity,[2]; agonist: LPS (TLR4) 0.1 ug/mL,1.04
same,NF-kB SEAP reporter activity,[2]; [7],1.06
same,NF-kB SEAP reporter activity,[2]; [8],0.935
same,NF-kB SEAP reporter activity,[2]; [9],1.03
COC1=CC2C3Cc4ccc(OC)c(O)c4C2(CCN3C)CC1=O.Cl (stereo not drawn),NF-kB SEAP reporter activity,[1]; [5],0.858
same,NF-kB SEAP reporter activity,[1]; [6],0.999
same,NF-kB SEAP reporter activity,[2]; agonist: LPS (TLR4) 0.1 ug/mL,0.877
same,NF-kB SEAP reporter activity,[2]; [7],0.884
same,NF-kB SEAP reporter activity,[2]; [8],1.16
same,NF-kB SEAP reporter activity,[2]; [9],1.09
CN1C2CC(OC(=O)C(CO)c3ccccc3)CC1C1OC12 (stereo not drawn),NF-kB SEAP reporter activity,[1]; [5],0.917
same,NF-kB SEAP reporter activity,[1]; [6],1.04
same,NF-kB SEAP reporter activity,[2]; agonist: LPS (TLR4) 0.1 ug/mL,1.23
same,NF-kB SEAP reporter activity,[2]; [7],1.02
same,NF-kB SEAP reporter activity,[2]; [8],1.11
same,NF-kB SEAP reporter activity,[2]; [9],1.58
CN1Cc2c(ccc3c2OCO3)C2C(O)Cc3cc4c(cc3C21)OCO4 (stereo not drawn),NF-kB SEAP reporter activity,[1]; [10],1.6
same,NF-kB SEAP reporter activity,[1]; [11],1.66
same,NF-kB SEAP reporter activity,[3]; agonist: LPS (TLR4) 0.1 ug/mL,2.16
same,NF-kB SEAP reporter activity,[3]; [7],1.75
same,NF-kB SEAP reporter activity,[3]; [8],1.42
same,NF-kB SEAP reporter activity,[3]; [9],2.18
